Results reported in PubChem BioAssay.
For some assays here: Entries with a potency or affinity are not part of this list. Active and inactive are the calls of the source. Unless noted, the rule behind the calls is not given here.

molecular target: Protein kinase 7 (PK7), Plasmodium falciparum 3D7 (PF3D7_0213400) (UniProt Q7YTF7); assay: inhibition of Plasmodium PK7 catalytic activity – biochemical, TCAMS antimalarial set, Kinase-Glo luminescence (AID 1159587); details: recombinant PfPK7, Kinase-Glo ATP depletion luminescence
Sequence (Q7YTF7 1-343): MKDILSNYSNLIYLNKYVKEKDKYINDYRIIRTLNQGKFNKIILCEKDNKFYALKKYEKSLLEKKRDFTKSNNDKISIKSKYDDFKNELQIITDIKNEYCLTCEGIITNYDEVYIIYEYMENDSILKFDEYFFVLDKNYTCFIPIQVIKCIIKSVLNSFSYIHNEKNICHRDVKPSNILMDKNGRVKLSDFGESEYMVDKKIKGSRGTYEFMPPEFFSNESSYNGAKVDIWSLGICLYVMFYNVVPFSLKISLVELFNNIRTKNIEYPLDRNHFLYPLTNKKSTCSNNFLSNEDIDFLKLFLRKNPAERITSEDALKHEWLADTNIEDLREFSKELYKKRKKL

outcome, inactive:
COc1cccc(-n2ncc3c(N/N=C/c4ccc(CN(C)CCN(C)C)cc4)ncnc32)c1
COc1cc(CCNCC(O)c2ccc([N+](=O)[O-])c(OCc3ccccc3)c2)cc(OC)c1OC (stereo not drawn)
O=C(Nc1cccc(Cl)c1)c1cc2ccccc2cc1O
Clc1cccc(C=NNc2ccnc3cc(Cl)ccc23)c1
CN(C)Cc1ccc(CNC2CCN(Cc3ccccc3Cl)CC2)cc1
Cc1ccc(Cn2ccc3c4c(N)nc(N)nc4ccc32)cc1
COc1cc(Nc2nccc(-c3c(-c4cccc(NC(=O)c5c(F)cccc5F)c4)nn4ncccc34)n2)cc(OC)c1OC
Cn1cccc1C(=O)Nc1cccc(-c2nn3ccccc3c2-c2ccnc(Nc3ccc4c(c3)OCCO4)n2)c1
O=C(Nc1ccccc1)Nc1cccc(-c2nn3c(OCCN4CCCC4)cccc3c2-c2ccncc2)c1
COc1cccc(-c2nc(Nc3ccncc3)c3ncn(C)c3n2)c1
CO/N=C(\C)c1ccc2c(c1)CCN(CCC1CCC(NC(=O)c3cccc(-c4noc(C)n4)c3)CC1)CC2 (stereo not drawn)
Cc1[nH]nc2ccc(-c3cc(OC[C@@H](N)Cc4ccccc4)cnc3-c3cc4ccccc4s3)cc12
Oc1ccc(CCNCCCCCNCCCc2ccc(Cl)cc2)cc1O
Cc1cccc(Cn2ccc3c(N)nc(N)nc32)c1
CCN(CC)CCCN(C(=O)Nc1cc(F)cc(F)c1)c1nc(-c2ccc(F)cc2)cs1
Fc1ccccc1C=NNc1ccnc2cc(Cl)ccc12
CN(C)c1ccc(NC(=O)Nc2ccnc3ccccc23)cc1Br
COc1cc(OC)cc(C(=O)Nc2nc(-c3ccc(NC(=O)c4ccccc4)cc3)cs2)c1
CCc1cc2c3c(N)nc(N)nc3ccc2n1C(C)(C)C
C[C@@H]1CN(c2ccc3[nH]cc(Sc4ccc(-c5cccs5)cc4)c3c2)C[C@H](C)N1
NS(=O)(=O)c1cccc(N=Cc2c(O)[nH]c3ccc(S(=O)(=O)Cc4c(Cl)cccc4Cl)cc23)c1
CN(c1ccc(NC(=O)Nc2cc(C(C)(C)C)on2)cc1)c1ccnc(NCCN2CCOCC2)n1
N#Cc1cnc(Nc2ccc(Oc3ccccc3)cc2)nc1Nc1cccc(S(N)(=O)=O)c1
CNC(=O)c1ccc(/C=C/C(=O)N2CCc3ccc(-c4ccccc4)cc3C2c2cccc(C(F)(F)F)c2)cc1 (stereo not drawn)
CCN(CC)CCCC(C)Nc1nc(C=Cc2ccc(Br)cc2)nc2cc(Cl)ccc12 (stereo not drawn)
CCn1c(-c2nonc2N)nc2c(-c3cc4ccccc4s3)ncc(C(=O)N3CCC(N)C3)c21 (stereo not drawn)
N#Cc1ccc(C(=O)Nc2cc(-c3cccc(O)c3)cc3[nH]ncc23)cc1
Clc1ccc(C=NNc2ccnc3cc(Cl)ccc23)cc1
Cc1ccccc1Cn1ccc2c3c(N)nc(N)nc3ccc21
O=C(Nc1ccc(OC2CCN(CC3CC3)CC2)c(Cl)c1)c1ccc2ncccc2c1
CCN(CC)CCNC(=O)c1ccc(N=Cc2c(O)[nH]c3ccc(S(=O)(=O)Cc4c(Cl)cccc4Cl)cc23)cc1
CCS(=O)(=O)c1ccc(OC)c(Nc2nccc(-c3c(-c4cccc(NC(=O)c5c(F)cccc5F)c4)nn4ncccc34)n2)c1
COc1ccc(NC(=O)c2ccc(-c3cccc(OCc4ccccc4)c3)cc2)cc1N1CCN(C)CC1
Brc1ccsc1-c1nc(NC2CCN(Cc3ccccc3)CC2)no1
Cc1nc2ccccc2n1C1C[C@H]2CC[C@@H](C1)N2CCC1(c2ccccc2)CCN(C(=O)Nc2ccc(C(F)(F)F)cc2)CC1 (stereo partly drawn)
O=c1c2cccnc2sn1-c1ccccc1
CCCCNC(=O)C1CCCN(C(=O)c2ccc(O)c(-c3ccc(Cl)c(Cl)c3)c2)C1 (stereo not drawn)
CCc1cc(-c2n[nH]c(C(F)(F)F)c2-c2ccccc2)c(O)cc1OC

molecular target: Calcium-dependent protein kinase 4 (Plasmodium falciparum (isolate 3D7)) (UniProt Q8IBS5); assay: PfCDPK4 kinase inhibitors, biochemical, TCAMS library (AID 1159588; cut-off not given, nearly all actives have IC50 up to about 0.91 µM); details: recombinant PfCDPK4, Kinase-Glo ATP depletion luminescence
Sequence (Q8IBS5 whole entry, looked up): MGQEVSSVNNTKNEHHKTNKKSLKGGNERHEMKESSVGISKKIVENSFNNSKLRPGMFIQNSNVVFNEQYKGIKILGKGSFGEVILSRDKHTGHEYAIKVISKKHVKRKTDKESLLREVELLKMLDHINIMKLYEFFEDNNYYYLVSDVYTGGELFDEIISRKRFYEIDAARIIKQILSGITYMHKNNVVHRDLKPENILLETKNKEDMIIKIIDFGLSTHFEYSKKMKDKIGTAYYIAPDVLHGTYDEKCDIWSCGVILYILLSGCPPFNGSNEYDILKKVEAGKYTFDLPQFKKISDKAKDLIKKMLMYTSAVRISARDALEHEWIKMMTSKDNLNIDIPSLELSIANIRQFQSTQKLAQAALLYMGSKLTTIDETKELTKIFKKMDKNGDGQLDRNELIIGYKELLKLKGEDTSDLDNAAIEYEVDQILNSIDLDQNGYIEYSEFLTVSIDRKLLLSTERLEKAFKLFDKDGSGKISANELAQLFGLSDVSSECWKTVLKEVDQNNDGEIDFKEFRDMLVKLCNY

outcome, inactive:
COc1cccc(-n2ncc3c(N/N=C/c4ccc(CN(C)CCN(C)C)cc4)ncnc32)c1
COc1cc(CCNCC(O)c2ccc([N+](=O)[O-])c(OCc3ccccc3)c2)cc(OC)c1OC (stereo not drawn)
O=C(Nc1cccc(Cl)c1)c1cc2ccccc2cc1O
Clc1cccc(C=NNc2ccnc3cc(Cl)ccc23)c1
CN(C)Cc1ccc(CNC2CCN(Cc3ccccc3Cl)CC2)cc1
Cc1ccc(Cn2ccc3c4c(N)nc(N)nc4ccc32)cc1
COc1cccc(-c2nc(Nc3ccncc3)c3ncn(C)c3n2)c1
CO/N=C(\C)c1ccc2c(c1)CCN(CCC1CCC(NC(=O)c3cccc(-c4noc(C)n4)c3)CC1)CC2 (stereo not drawn)
Oc1ccc(CCNCCCCCNCCCc2ccc(Cl)cc2)cc1O
Cc1cccc(Cn2ccc3c(N)nc(N)nc32)c1
CCN(CC)CCCN(C(=O)Nc1cc(F)cc(F)c1)c1nc(-c2ccc(F)cc2)cs1
Fc1ccccc1C=NNc1ccnc2cc(Cl)ccc12
CN(C)c1ccc(NC(=O)Nc2ccnc3ccccc23)cc1Br
COc1cc(OC)cc(C(=O)Nc2nc(-c3ccc(NC(=O)c4ccccc4)cc3)cs2)c1
CCc1cc2c3c(N)nc(N)nc3ccc2n1C(C)(C)C
C[C@@H]1CN(c2ccc3[nH]cc(Sc4ccc(-c5cccs5)cc4)c3c2)C[C@H](C)N1
CN(c1ccc(NC(=O)Nc2cc(C(C)(C)C)on2)cc1)c1ccnc(NCCN2CCOCC2)n1
N#Cc1cnc(Nc2ccc(Oc3ccccc3)cc2)nc1Nc1cccc(S(N)(=O)=O)c1
CNC(=O)c1ccc(/C=C/C(=O)N2CCc3ccc(-c4ccccc4)cc3C2c2cccc(C(F)(F)F)c2)cc1 (stereo not drawn)
CCN(CC)CCCC(C)Nc1nc(C=Cc2ccc(Br)cc2)nc2cc(Cl)ccc12 (stereo not drawn)
Clc1ccc(C=NNc2ccnc3cc(Cl)ccc23)cc1
Cc1ccccc1Cn1ccc2c3c(N)nc(N)nc3ccc21
O=C(Nc1ccc(OC2CCN(CC3CC3)CC2)c(Cl)c1)c1ccc2ncccc2c1
COc1ccc(NC(=O)c2ccc(-c3cccc(OCc4ccccc4)c3)cc2)cc1N1CCN(C)CC1
Brc1ccsc1-c1nc(NC2CCN(Cc3ccccc3)CC2)no1
Cc1nc2ccccc2n1C1C[C@H]2CC[C@@H](C1)N2CCC1(c2ccccc2)CCN(C(=O)Nc2ccc(C(F)(F)F)cc2)CC1 (stereo partly drawn)
O=c1c2cccnc2sn1-c1ccccc1
CCCCNC(=O)C1CCCN(C(=O)c2ccc(O)c(-c3ccc(Cl)c(Cl)c3)c2)C1 (stereo not drawn)
CCc1cc(-c2n[nH]c(C(F)(F)F)c2-c2ccccc2)c(O)cc1OC
O=C(O)c1ccc(-c2cnc3ccc(NC4CCC(O)CC4)nn23)cc1 (stereo not drawn)
